# Source: PubChem BioAssay (National Center for Advancing Translational Sciences (NCATS))
# The list is not random: actives were taken first. Their share in the collection is about 11%.
# HP1b binding inh: HP1-beta chromodomain-methylated histone interaction inhibition | AID 540317 | AlphaScreen HP1-beta / biotin-H3K9me3 peptide binding | P83916 | 390,000 compounds, 0.56% hits | Potency, µM (top dose mostly 114 µM), for the others: top-dose activity change, negative = inhibition, most hits filed as inhibitors; note: nearly all actives have a fitted effect of over 70% in size
# Target sequence (P83916 whole entry, looked up): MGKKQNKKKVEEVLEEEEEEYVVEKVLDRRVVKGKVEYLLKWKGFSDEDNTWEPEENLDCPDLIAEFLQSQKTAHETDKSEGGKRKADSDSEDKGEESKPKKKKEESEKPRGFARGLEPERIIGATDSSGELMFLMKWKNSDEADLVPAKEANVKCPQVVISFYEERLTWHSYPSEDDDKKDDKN
#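 HP1-beta protein (50 nM final) preincubated 30 min at room temperature with biotinylated H3(1-18)K9me3 peptide (50 nM) in PBS pH 7.4, 0.01% Tween-20, then compound added for 30 min. AlphaScreen streptavidin donor/nickel chelate acceptor beads (10 ug/mL final), 30 min dark, luminescence read.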
# JMJD2A Tudor inh: inhibitors of human JMJD2A Tudor domain. O75164. AlphaScreen JMJD2A-Tudor / H3K4me3 peptide binding. Potency, µM (doses to about 114 µM), inactives show top-dose activity change, negative = inhibition, usual class: inhibitors. 390,000 compounds, 4.4% hits; note: % is set by controls: 0 for no effect and ±100 for the full control effect; nearly all actives have a fitted effect of over 50% in size
# BAZ2B inh: inhibitors of human BAZ2B bromodomain; AID 504333; AlphaScreen BAZ2B-H3K14Ac peptide displacement; 360,000 compounds, 4.4% hits; Potency, µM (titrated, usually from 114 µM), for inactives: at the highest dose activity change, negative = inhibition, most hits filed as inhibitors; Q9UIF8; note: % is set by controls: 0 for no effect and ±100 for the full control effect; nearly all actives have a fitted effect of over 60% in size
#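 AlphaScreen displacement of biotin-H3(5-23)K14Ac peptide (50 nM final) from BAZ2B (50 nM final) in PBS pH 7.4, 0.01% Tween-20; complex preformed 30 min RT, then compounds (top 110 uM) 30 min RT, beads 20 min dark.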
# PLK1 PBD block: PLK1 (human) polo-box domain binding inhibition. Plk1 PBD binding of FITC phosphopeptide, fluorescence polarization. 360,000 compounds, 2.8% hits. Potency, µM, without a hit: max response, negative = inhibition, most hits filed as inhibitors; note: series mostly up to about 57 µM; % is set by controls: 0 for no effect and ±100 for the full control effect; nearly all actives have a fitted effect of over 65% in size
# VDR inh: blocks the human vitamin D receptor; P11473; VDR-SRC2-3 peptide fluorescence polarization, 2 h; Potency, µM, for the others: max response, negative = inhibition, hits mostly inhibitors; 400,000 compounds, 0.93% hits; AID 504847; note: % is set by controls: 0 for no effect and ±100 for the full control effect
#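 Fluorescence polarization assay measuring small-molecule disruption of VDR binding to the coregulator peptide SRC2-3. Compounds were pin-transferred (23 nl) into the reagent mix and incubated 2 h at room temperature before reading.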
# G9a inh: inhibitors of human histone lysine methyltransferase G9a. Q96KQ7. G9a H3K9 monomethylation, AlphaScreen, 2 h. Potency, µM (top dose mostly 102 µM), for the others: at the top dose activity, negative = inhibition, most hits filed as inhibitors. 350,000 compounds, 8.8% hits. AID 504332; note: % is set by controls: 0 for no effect and ±100 for the full control effect; nearly all actives have a fitted effect of over 75% in size
# Target sequence (Q96KQ7 913-1193 limits assumed): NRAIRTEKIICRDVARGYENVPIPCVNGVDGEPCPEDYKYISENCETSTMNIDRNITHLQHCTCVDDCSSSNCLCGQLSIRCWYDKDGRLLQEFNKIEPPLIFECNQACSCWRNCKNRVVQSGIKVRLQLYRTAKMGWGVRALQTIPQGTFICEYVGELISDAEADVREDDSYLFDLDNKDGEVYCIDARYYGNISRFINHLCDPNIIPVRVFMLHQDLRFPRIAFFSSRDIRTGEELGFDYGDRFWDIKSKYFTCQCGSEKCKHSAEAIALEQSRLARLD
#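 Using a bead-based AlphaScreen, monomethylated H3K9 product from 2 h room-temperature reactions (G9a 20 nM, peptide 500 nM, SAM 20 uM) was detected with 0.5 ug/mL rabbit anti-H3K9me1 antibody.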
# * hit, by the source's call; ? = inconclusive; · = no result given; ! = a repeat was not active; [ ] = remark or other dose. Calls come from the whole dose curve; as a rule, active = well fitted curve in the direction sought with a large enough effect; inconclusive = small, poorly fitted or top-dose-only effect, or another doubt; inactive = no such curve, though single readings can be large; an effect the other way counts as inactive or inconclusive. Potency is the fitted concentration of half-maximal effect.
SMILES,HP1b binding inh,JMJD2A Tudor inh,BAZ2B inh,PLK1 PBD block,VDR inh,G9a inh
Cc1ccc(C(=O)NCCSc2c[nH]c3ccccc23)cc1C,6%,-29%,-25%,·,-9%,?
CSc1nnc(NC(=O)c2ccc(S(=O)(=O)N(C)C)cc2)s1,27%,-3%,-5%,-18%,4%,22µM*
Cc1[nH]c2ccc(C(=O)OC(C)C(=O)NC3CCCCC3C)cc2c1C (stereo not given),47%,-11%,-6%,0%,-8%,10%[12.7 µM]
CCOC(=O)C1=C(COC(=O)c2ccccc2OC)NC(=O)NC1C (stereo not given),19%,-5%,-5%,-10%,4%,3.2µM*
Cn1c(=O)[nH]c2cc(-c3noc(-c4ccc(C#N)cc4)n3)ccc21,13%[57 µM],-14%,3%,·,-9%,20%[59 µM]
Cc1nnsc1C(=O)N/N=C/c1c(F)cccc1Cl,20%,?,-3%,-1%,-17%,-4%
COCCNc1nnc(SC(C)C(=O)Nc2ccc(-c3nc4ccc(C)cc4s3)cc2)s1 (stereo not given),41%,-9%,0%,-6%,-18%,-8%
O=c1cc(-c2ccccc2Cl)oc2c(Br)ccc(O)c12,18%,-26%,-12%,1%,2%,56µM*!
COc1ccc(-n2cc(C(=O)NCc3ccc(Cl)cc3)c3ccccc3c2=O)cc1,52%,-33%,?,·,-3%,-45%[59 µM]
COC(=O)c1cc2c(ccn2-c2ccc(F)cc2)n1Cc1ccc(OC(C)=O)cc1,0%,?,?,2%,-9%,50µM*
CC(C)Oc1ccc(S(=O)(=O)N2CCOCC2)cc1NC(=O)CC1OC(=O)c2ccccc21 (stereo not given),16%,-11%,-3%,-1%,-8%,16µM*
Cc1ccc(Cn2c(C)c(CNC3CCCCC3)c(C(=O)O)c2C)cc1,34%,-11%,-13%,·,7%,10%[59 µM]
COc1ccc(C(c2nnnn2Cc2cccs2)N2CCN(c3ccc(F)cc3)CC2)cc1OC (stereo not given),?,45µM*,?,21µM*,-27%,?
O=C(COC(=O)Cc1cccc(C(F)(F)F)c1)NCc1ccco1,?,79µM*,50µM*,?,-6%,?
CCn1nnc2cc(C(=O)Nc3ccc(OC)cc3)ccc21,36%,-8%,-9%,·,7%,0%[59 µM]
Cc1[nH]n(-c2ccccc2)c(=O)c1C(=O)c1ccc(Cl)cc1,-10%,50µM*,-13%,-2%,-5%,·
CCOc1ccc(N=Nc2c(=O)[nH]n3c(C)cc(C)nc23)cc1,?,?,?,-2%,-9%,7.1µM*
O=[N+]([O-])c1ccc(Cl)c(/C=N/N2CCN(Cc3ccccc3)CC2)c1,29%,5%,10µM*,3%,-1%,40µM*
CCn1cc(-c2ccccc2)c(C(=O)O)c1-c1ccc(OC)cc1,-8%,-16%,-9%,-9%,0%,-11%[2.33 µM]
N#Cc1ccccc1Sc1ccccc1C(=O)Nc1ccc2ccccc2c1,31%,-7%,-25%,-1%,-27%,7%[59 µM]
Cc1ccc(-c2cc(-c3ccc4c(c3)OCO4)c(C#N)c(N)n2)o1,33%,7%,·,-24%,2%,?
CCOc1cc(/C=C2\NC(=S)N(C)C2=O)ccc1OCc1ccc(C(=O)O)cc1,25%,?,71µM*,?,?,?
OC(CNCc1ccccc1Cl)C(F)(F)F (stereo not given),50%,-6%,-14%,-3%,23%,1%
COc1ccc([N+](=O)[O-])cc1NC(=O)COC(=O)c1ccc(O)cc1,20%,-11%,5%,-6%,9%,1%[59 µM]
O=S(=O)(Nc1nc2ccccc2s1)c1cnc(Cl)c(Br)c1,43%,-2%,-4%,?,-3%,?
SMILES,HP1b binding inh,JMJD2A Tudor inh,BAZ2B inh,PLK1 PBD block,VDR inh,G9a inh
C=C(CN(C)C)C(=O)c1cc(OC)c(OC)cc1OC,?,79µM*,·,17µM*,50µM*,·
CC(=O)c1ccc(Nc2ncnc3c2oc2ccccc23)cc1,47%,?,?,1%,13%,79µM*
CC(c1ccccc1)n1c(-c2ccc(C(C)(C)C)cc2)n[nH]c1=S (stereo not given),13%,?,?,-14%,-10%,32µM*
O=C1CCCN1CCCNc1nc2c(S(=O)(=O)c3ccc(Br)cc3)nnn2c2ccccc12,7%,?,-1%,?,-2%,26%
CC1CCCN(CCCN2C(=O)C3C(C(=O)Nc4ccc(Cl)cc4)C4C=CC3(O4)C2C(=O)NC2CCCCC2)C1 (stereo not given),-24%,-16%,-3%,-10%,6%,45µM*
Cc1cc(OCC(=O)OCC(=O)c2ccc[nH]2)ccc1Cl,19%,-7%,20%,-7%,-8%,-1%
COc1cccc(-n2c(COc3ccc(C)cc3)nnc2SCC(N)=O)c1,10%,-15%,?,-7%,-17%,?
O=[N+]([O-])c1ccc(NNS(=O)(=O)c2cc(Cl)ccc2Cl)nc1,-8%,-33%,-19%,?,-4%,-7%[0.501 µM]
CCOc1ccc2c(c1)c(=O)c(C(=O)c1ccc3c(c1)OCO3)cn2Cc1cccc(F)c1,28%,-7%,-19%[57.1 µM],·,12%,4%[59 µM]
Cc1oc(C(=O)O)cc1COc1ccc2c3c(c(=O)oc2c1C)CCCC3,·,·,2%,·,·,-5%[59 µM]
COc1ccc(-c2csc3ncnc(N4CCN(c5ccc(OC)cc5)CC4)c23)cc1,?,32µM*,10µM*,1%,12%,·
COc1ccc(-c2nnc3n2N=C(c2ccccc2OC)CS3)c(OC)c1,·,-19%,·,·,·,·
